Bioassay records: PubChem, The Scripps Research Institute Molecular Screening Center
Hits are enriched below; roughly 4.5% of the tested compounds scored in any of these assays.
FXN GAA850 act – frataxin GAA850 promoter activation; activation, % at 6 µM; actives 0.56% (n = 360,000); HEK293 lucGAA850 FXN promoter luciferase reporter, 24 h; percent of 10 µM SAHA response;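 active means activation above the average of all compounds screened plus 3 SD, cutoff fixed separately per campaign, cut at about 7.5% in these data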
hgDAF12 agonist – hgDAF-12 agonism, primary luciferase screen. HEK293 GAL4-hgDAF12 UAS-luciferase reporter, agonist luminescence; normalized to butyrate control. activation, % at 6.8 µM. actives 1.8% (n = 370,000). AID 687014;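 active means activation above a cutoff set at the mean of all screened compounds plus 3 SD, cut at about 10% in these data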
hcDAF-12 act – activators of H. contortus DAF-12 nuclear receptor. activation, % at 6.8 µM. HEK293 hcDAF-12 lit1-tk-luc reporter, luminescence; 0% DMSO, 100% Δ7-dafachronic acid. actives 1.4% (n = 370,000). AID 652067;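 active means activation above the mean of all tested compounds plus 3 SD, cut at about 5.5% in these data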
DAX1 inh-1 – blocks DAX1 repression of SF-1 activated StAR promoter; HEK293T StAR-luciferase reporter, SF-1/DAX-1 repression relief; inhibition, % at 6.8 µM; actives 1.1% (n = 370,000); AID 652010;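 active means inhibition above the mean over all tested compounds plus 3 SD, cut at about 3.6% in these data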;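 further: higher inhibition means more luminescence from relief of DAX-1 repression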
DAX1 inh-2 – inhibits human nuclear receptor DAX1. P51843. HEK293 Gal4-DAX1 luciferase reporter, luminescence. inhibition, % at 6.75 µM. actives 0.99% (n = 340,000);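 active means inhibition above the mean over all tested compounds plus 3 SD, cut at about 4.2% in these data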;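 further: inhibition shows as a rise in luminescence from relieved DAX1 repression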
Target sequence (P51843 207-470 limits assumed): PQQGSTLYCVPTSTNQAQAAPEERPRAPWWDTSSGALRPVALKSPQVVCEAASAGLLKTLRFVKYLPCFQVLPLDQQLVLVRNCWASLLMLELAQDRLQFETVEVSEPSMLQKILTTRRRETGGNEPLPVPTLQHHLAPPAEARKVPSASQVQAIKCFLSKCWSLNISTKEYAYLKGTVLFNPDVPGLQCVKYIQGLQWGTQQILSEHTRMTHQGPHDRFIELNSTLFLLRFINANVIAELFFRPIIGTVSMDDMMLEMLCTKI
ssDAF-12 act – activates DAF-12 receptor from parasite S. stercoralis; activation, % at 6.8 µM; AID 652126; actives 1% (n = 370,000); HEK293 ssDAF-12/GRIP1 lit1-tk-luc reporter, luminescence; % of 3 µM dafachronic acid response;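 active means activation above the mean over all tested compounds plus 3 SD, cut at about 0.9% in these data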
Hits are given with their value; . = inactive; / = not tested or not shown.

SMILES	FXN GAA850 act	hgDAF12 agonist	hcDAF-12 act	DAX1 inh-1	DAX1 inh-2	ssDAF-12 act
Clc1nccnc1N/N=C/c1ccc(Br)cc1	.	13	.	.	5.1	.
Cc1cc(NS(=O)(=O)c2ccc(NC(=O)Cc3ccccc3)cc2)no1	/	.	.	.	/	.
O=C(CSc1nc2sc3c(c2c(=O)n1-c1ccc(Cl)cc1)CCCC3)c1ccccc1Cl	/	.	.	.	/	.
CCN(CC)C(=O)C(=O)Nc1ccc(OCc2ccccc2)cc1	.	12	.	.	.	.
Cc1cc(=O)[nH]c(SCC(=O)Nc2cccc(S(=O)(=O)N3CCOCC3)c2)n1	.	.	.	3.7	.	.
CCOC(=O)c1c(C)nc(C)c(C(=O)OCC)c1-c1ccccc1	.	/	/	/	.	/
Nn1c(SCC(=O)Nc2nccs2)nnc1-c1cc(-c2ccc(F)cc2)n[nH]1	/	.	.	.	/	.
COC(=O)[C@]12C[C@H](CC(=O)N3CCN(C(=O)C4CC4)CC3)C(=O)N(CCc3ccc(OC)c(OC)c3)C1=C[C@H](C(C)(C)C)O[C@@H]2C	/	.	.	.	/	.
COc1ccc(/C(C)=N/Nc2nc3ccccc3nc2C)cc1	.	.	5.8	.	.	1.1
Cc1ccccc1OCC(=O)Nc1ccccc1CO	.	.	.	.	.	.
CCC[C@H](/C=C/C(=O)OC(C)(C)C)Sc1ccc(OC)cc1	/	.	.	.	/	.
COc1ccccc1CCC[C@@H](CCS(=O)(=O)C(C)C)CC1CCCCC1	/	.	.	.	/	2.2
O=C(NC1CCCC1)c1cc(-c2ccc(Cl)cc2)on1	.	.	.	.	.	.
COc1cccc(C(=O)NCCn2ccc3ccccc32)c1	.	12.1	.	.	.	.
O=C(NNC1CCN(Cc2ccccc2)CC1)c1ccccc1	.	11	.	.	.	.
Nc1nc(-c2ccc3c(c2)OCCO3)cs1	.	.	.	.	.	.
Brc1cccc2sc(N3CCCC3)nc12	.	11	.	.	.	.
CN(C)CCCN(C(=O)c1ccc(S(=O)(=O)N(C)C)cc1)c1nc2cc3c(cc2s1)OCO3	.	.	.	.	.	1.5
Cc1nc(-c2ccc(NC(=O)/C=C\C(=O)O)cc2)cs1	.	.	.	.	.	.
NS(=O)(=O)c1ccc(N/N=C/C=C/c2ccccc2[N+](=O)[O-])cc1	.	.	.	.	.	.
O=C(NC1CCCCC1)c1cc(C(=O)c2ccccc2Br)c[nH]1	.	.	.	.	6.4	.
CCOC(=O)C1=NOC(C(=O)NC2CCCC2)(C(=O)C2CC2)C1 (stereo unspecified)	/	.	.	.	/	.
Cc1ccc(N(CC(=O)NCC2CCCO2)C(=O)Cn2nnc(-c3cccs3)n2)cc1 (stereo unspecified)	.	12	5.6	.	.	1.1
O=C(NCc1ccc(F)cc1)c1c2c(nc3ccccc13)CCN(Cc1ccccc1)C2	.	.	.	.	4.8	.
COc1ccc(OCCOCCN2CCc3ccccc3C2)cc1	.	.	.	.	.	.
SMILES	FXN GAA850 act	hgDAF12 agonist	hcDAF-12 act	DAX1 inh-1	DAX1 inh-2	ssDAF-12 act
Cc1ccc(O)c(C2=Nc3ccccc3N=C(c3ccc([N+](=O)[O-])cc3)C2)c1	.	.	.	.	.	1.0
O=C1OCC(CO)(CO)N=C1NNc1ccccc1[N+](=O)[O-]	.	.	.	.	5.2	.
Cc1ccc(NC(=O)c2cc(-c3ccccc3)nn2-c2ccccc2)cc1	.	.	.	.	.	.
CCOc1ccc(NC(=O)n2ncc3c(C)cccc32)cc1	.	.	.	.	.	.
COc1ccc(-n2c(COc3ccccc3)nnc2SCC(=O)Nc2ccccc2-c2ccccc2)cc1	/	.	.	.	/	.
CC(C)NC(=O)c1nc2ccccc2s1	.	.	.	.	.	3.2
COc1cc(/C=N/NC(=O)c2cccnc2)cc2c1OCO2	.	.	.	4.1	.	.
Cc1cc(C)nc(N/N=C/c2ccc(Cl)cc2)n1	.	.	.	.	5.0	.
Cc1c(C(=O)O)oc2c(F)cccc12	.	.	.	.	/	.
CCN(CC)C(=S)Nc1c(C)n(C)n(-c2ccccc2)c1=O	.	.	.	.	4.5	.
Cc1noc(C)c1NC(=O)Nc1ccc2c(c1)C(=O)N([C@H](C)CO)C[C@H](C)[C@@H](CN(C)S(=O)(=O)c1ccc(Cl)cc1)OCCCC[C@@H](C)O2	.	.	.	.	6.1	.
Cc1ccc(OCCNC(=O)CCNC(=O)c2ccc(Cl)cc2)cc1	.	.	.	.	.	.
CCCCCCC(=O)NC1CCCCN(Cc2ccc(C)cc2)C1=O (stereo unspecified)	/	.	.	.	/	.
O=C(Nc1nc2ccsc2c(=O)s1)c1ccc(Cl)cc1	.	.	.	.	5.8	0.9
C[C@H]1CN(C(=O)OC(C)(C)C)CCN1c1ccc(Br)c(C#N)c1	/	.	.	.	/	.
O=C(COC(=O)[C@H](Cc1c[nH]c2ccccc12)NC(=O)c1ccc(Cl)cc1)Nc1ccc2c(c1)OCO2	.	11	.	.	.	.
O=S(=O)(NCc1ccc2c(c1)OCO2)c1ccc(F)cc1	.	.	.	.	7.5	.
CC(C)(C)C(=O)NC(=S)Nc1ccccc1C(=O)NC1CCCCC1	.	.	.	.	.	.
Cc1ccc2nc(-c3ccccc3)c(CN3CCOCC3)n2c1	.	11	.	.	.	.
O=C(CCc1nnc(CCCc2ccccc2)o1)N1CCCCCC1	.	.	.	.	5.0	.
CCOC(=O)c1cc2c(nc1N)CCCC2	.	.	.	.	.	.
O=C(CS(=O)(=O)c1ccc(F)cc1)Nc1nccs1	.	.	.	.	.	.
CCC(C#Cc1ccccc1)N(C)C(N)=NC(=O)/C=C/c1ccccc1 (stereo unspecified)	/	.	.	/	/	.
Cc1ccc2cc(F)c(F)c(F)c2n1	/	.	.	.	/	1.5
COC(=O)c1cn(-c2ccc3c(c2)[C@@]2(CC(=O)N(C)C2c2ccccc2)C(=O)N3CC(C)C)nn1 (stereo partly specified)	/	.	.	.	/	.
SMILES	FXN GAA850 act	hgDAF12 agonist	hcDAF-12 act	DAX1 inh-1	DAX1 inh-2	ssDAF-12 act
Cc1ccsc1/C=N/NC(=O)c1c[nH]c2ccccc12	.	11	.	.	.	.
C[C@@H]1CCCCO[C@@H](CN(C)Cc2ccncc2)[C@@H](C)CN([C@H](C)CO)C(=O)c2cc(NC(=O)c3ccccc3)ccc2O1	.	.	.	.	4.8	.
O=C(CCC(=O)c1cccs1)c1cccs1	.	12.4	.	.	.	.
C(=NN=Cc1c[nH]c2ccccc12)c1c[nH]c2ccccc12	.	.	6.1	.	.	.
CCN(C(=O)CN1CCCc2cc(C)ccc21)c1c(N)n(Cc2ccccc2)c(=O)[nH]c1=O	.	.	.	.	.	.
O=C(O)c1ccc(/C=N/NC(=O)c2ccc3c(c2)OCCO3)cc1	.	.	.	.	.	.
